# In PubChem BioAssay (NCATS):
# Inconclusive results are not listed. Activity calls are given as the source filed them. Calls follow the shape of the full dose curve.
# Experiment: Primary qHTS to identify inhibitors of SARS-CoV-2 cell entry (AID 1645846); also: nearly all actives have a fitted effect of over 45% in size
# Conditions: SARS-CoV-2 pseudovirus cell entry assay, luminescence; activity change, negative = inhibition: at 57.1 µM (top of the series) unless noted
# Summary of the method: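 Luminescence readout (Bright-Glo luciferase) 48 h after pseudoparticle addition. HEK293-ACE2 cells, 1500/well; compound pre-incubation 1 h; Normalized to spike PP and bald PP.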
# Potency is read from the fitted curve at half-maximal effect.
SMILES,"activity change, negative = inhibition",Potency,outcome
CS(=O)(=O)N1CCC(NC(=O)c2[nH]ncc2NC(=O)c2c(Cl)cccc2Cl)CC1,-94.8%,,
NC1CCCN(c2c(/C=C3\SC(=O)NC3=O)cccc2-c2ccccc2)C1 (stereo not drawn),-5.59%,,
NC(=O)[C@H]1CCS[C@@H]2C[C@]3(CCCN3C(=O)Cc3ccc(NC(=O)COc4ccc(Cl)cc4Cl)cc3)C(=O)N12,,25.1 µM (active),
Fc1ccc2[nH]ccc2c1-c1nc(N2CCOCC2)c2sc(CN3CCN(CC4CC4)CC3)cc2n1,,31.6 µM (active),
CN(C)CCNC(=O)COc1c2cccc1Cc1cccc(c1OCC(=O)NCCN(C)C)Cc1cccc(c1OCC(=O)NCCN(C)C)Cc1cccc(c1OCC(=O)NCCN(C)C)C2,,,inactive [at 11.3 µM]
Cc1cc2c(F)c(Oc3ncnn4cc(OCC(C)OC(=O)C(C)N)c(C)c34)ccc2[nH]1 (stereo not drawn),,11.2 µM (active),
O=C(Nc1ccnc(NC(=O)C2CC2)c1)c1c(Cl)cccc1Cl,-97%,,
CCNCCc1ccc(CN(CC)c2cc(OC)ccc2[C@@H]2CCc3cc(O)ccc3C2)cc1,,31.6 µM (active),
Cn1cc(-c2cnn3c(N)c(Br)c([C@@H]4CCCNC4)nc23)cn1,,35.5 µM (active),
Nc1nccn2c(C3CCC(C(=O)O)CC3)nc(-c3cc4cccc(Cl)c4[nH]3)c12 (stereo not drawn),-18%,,
COc1ccc(N2C(=O)N(c3c(C)cccc3Cl)Cc3cnc(Nc4ccc(C5CCN(C)CC5)cc4OC)nc32)nc1,,35.5 µM (active),
CNCCn1c(=O)c2cc(OC)c(OC)cc2c2cnc3cc4c(cc3c21)OCO4,-98.1% [at 11.3 µM],,
NS(=O)(=O)c1ccc(S(=O)(=O)Nc2cccc3c(Cl)c[nH]c23)cc1,-3.77%,,
